# Results published in PubChem BioAssay AID1159580 (chemical genetic matrix, 2015).
# “And” between values parts separate entries of the source, which are not always exact repeats. Equal entries are not always repeated. The whole screen tested about 5,500 compounds, of which about 2,000 (36%) were called active. Roughly 18% stayed inconclusive and do not appear here. The list shows a part of the results. Values without a mark were called inactive. Rule as the data show it: active = normalized growth mostly below about 0.91 (no sharp cut-off); inconclusive = no clear call, values can overlap the other calls; inactive = mostly above about 0.92.
# Test: chemical genetic growth profiling, strain panel (AID 1159580);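 also: tested at 20 µM; growth read once vehicle control cultures reached saturation at 30 °C; 1 = growth at the plate median or of vehicle wells; lower values mean less growth of the strain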
# Details: S. cerevisiae deletion strains, growth OD
compound,measurement,setting,value
CN1CCN(CCC=C2c3ccccc3Sc3ccc(S(=O)(=O)N(C)C)cc32)CC1,normalized growth,"locus YAL013W, strain DEP1, stronger effect = lower value",1.01
same,normalized growth,"locus YAL021C, strain ccr4, stronger effect = lower value",0.987
same,normalized growth,"locus YAL026C, strain drs2, stronger effect = lower value",0.767 (active)
same,normalized growth,"locus YAL030W, strain snc1, stronger effect = lower value",0.991
same,normalized growth,"locus YBL061C, strain skt5, stronger effect = lower value",0.973
same,normalized growth,"locus YBR009C, strain hhf1, stronger effect = lower value",0.931
same,normalized growth,"locus YBR021W, strain FUR4, stronger effect = lower value",0.978
same,normalized growth,"locus YBR023C, strain chs3, stronger effect = lower value",0.919
same,normalized growth,"locus YBR171W, strain sec66, stronger effect = lower value",1.01
same,normalized growth,"locus YBR229C, strain ROT2, stronger effect = lower value",1.01
same,normalized growth,"locus YBR231C, strain swc5, stronger effect = lower value",0.945
same,normalized growth,"locus YBR279W, strain paf1, stronger effect = lower value",0.964
same,normalized growth,"locus YCL011C, strain gbp2, stronger effect = lower value",1.01
same,normalized growth,"locus YCL016C, strain dcc1, stronger effect = lower value",0.971
same,normalized growth,"locus YCL029C, strain bik1, stronger effect = lower value",0.978
same,normalized growth,"locus YCL061C, strain MRC1, stronger effect = lower value",0.953
same,normalized growth,"locus YCL069W, strain vba3, stronger effect = lower value",0.971
same,normalized growth,"locus YCR088W, strain abp1, stronger effect = lower value",1.01
same,normalized growth,"locus YDL005C, strain med2, stronger effect = lower value",0.996
same,normalized growth,"locus YDL035C, strain GPR1, stronger effect = lower value",1
same,normalized growth,"locus YDL040C, strain nat1, stronger effect = lower value",0.993
same,normalized growth,"locus YDL074C, strain BRE1, stronger effect = lower value",0.989
same,normalized growth,"locus YDL101C, strain DUN1, stronger effect = lower value",1
same,normalized growth,"locus YDL134C, strain PPH21, stronger effect = lower value",1
same,normalized growth,"locus YDL185W, strain tfp1, stronger effect = lower value",0.989
same,normalized growth,"locus YDL192W, strain arf1, stronger effect = lower value",0.991
same,normalized growth,"locus YDR001C, strain nth1, stronger effect = lower value",1.01
same,normalized growth,"locus YDR069C, strain doa4, stronger effect = lower value",1
same,normalized growth,"locus YDR101C, strain arx1, stronger effect = lower value",0.95
same,normalized growth,"locus YDR137W, strain rgp1, stronger effect = lower value",1.23 [resistant] (active)
same,normalized growth,"locus YDR150W, strain NUM1, stronger effect = lower value",1.02
same,normalized growth,"locus YDR159W, strain sac3, stronger effect = lower value",0.936
same,normalized growth,"locus YDR162C, strain NBP2, stronger effect = lower value",1
same,normalized growth,"locus YDR195W, strain ref2",1.1
same,normalized growth,"locus YDR297W, strain sur2, stronger effect = lower value",0.975
same,normalized growth,"locus YDR318W, strain mcm21, stronger effect = lower value",0.911 (active)
same,normalized growth,"locus YDR334W, strain swr1, stronger effect = lower value",1.01
same,normalized growth,"locus YDR335W, strain msn5, stronger effect = lower value",0.953
same,normalized growth,"locus YDR388W, stronger effect = lower value",0.922 (active)
same,normalized growth,"locus YDR392W, strain spt3, stronger effect = lower value",0.456 (active)
same,normalized growth,"locus YDR502C, strain sam2, stronger effect = lower value",0.931
same,normalized growth,"locus YEL003W, strain gim4, stronger effect = lower value",1.01
same,normalized growth,"locus YEL037C, strain rad23, stronger effect = lower value",1
same,normalized growth,"locus YEL061C, strain CIN8 (second series), stronger effect = lower value",0.998
same,normalized growth,"locus YEL061C, strain CIN8, stronger effect = lower value",1.02
same,normalized growth,"locus YER015W, strain faa2, stronger effect = lower value",0.985
same,normalized growth,"locus YER016W, strain bim1, stronger effect = lower value",0.992
same,normalized growth,"locus YER110C, stronger effect = lower value",0.977
same,normalized growth,"locus YER111C, strain swi4, stronger effect = lower value",0.988
same,normalized growth,"locus YER155C, strain BEM2 (second series), stronger effect = lower value",0.681 (active)
same,normalized growth,"locus YER155C, strain BEM2, stronger effect = lower value",0.999
same,normalized growth,"locus YER167W, strain BCK2, stronger effect = lower value",1
same,normalized growth,"locus YFR010W, strain ubp6, stronger effect = lower value",0.965
same,normalized growth,"locus YGL078C, strain dbp3, stronger effect = lower value",0.996
same,normalized growth,"locus YGL086W, strain mad1, stronger effect = lower value",0.946
same,normalized growth,"locus YGL167C, strain pmr1, stronger effect = lower value",1.01
same,normalized growth,"locus YGL173C, strain kem1, stronger effect = lower value",0.969
same,normalized growth,"locus YGL227W, strain vid30, stronger effect = lower value",1.02
same,normalized growth,"locus YGL240W, strain doc1, stronger effect = lower value",0.921
same,normalized growth,"locus YGL248W, strain PDE1, stronger effect = lower value",1
same,normalized growth,"locus YGL253W, strain hxk2, stronger effect = lower value",0.889 (active)
same,normalized growth,"locus YGR135W, strain pre9, stronger effect = lower value",0.904
same,normalized growth,"locus YGR252W, strain gcn5, stronger effect = lower value",0.711 (active)
same,normalized growth,"locus YHR013C, strain ard1, stronger effect = lower value",0.944
same,normalized growth,"locus YHR027C, strain rpn1, stronger effect = lower value",0.99
same,normalized growth,"locus YHR030C, strain SLT2, stronger effect = lower value",1.01 and 0.981
same,normalized growth,"locus YHR079C, strain IRE1 (second series), stronger effect = lower value",0.933
same,normalized growth,"locus YHR079C, strain IRE1, stronger effect = lower value",0.98
same,normalized growth,"locus YHR094C, strain hxt1, stronger effect = lower value",0.972
same,normalized growth,"locus YHR129C, strain ARP1, stronger effect = lower value",1.01
same,normalized growth,"locus YHR142W, strain chs7, stronger effect = lower value",0.86 (active)
same,normalized growth,"locus YHR200W, strain rpn10, stronger effect = lower value",0.96
same,normalized growth,"locus YIL066C, strain RNR3, stronger effect = lower value",1.01
same,normalized growth,"locus YIL073C, strain SPO22, stronger effect = lower value",1.02
same,normalized growth,"locus YIL125W, strain kgd1, stronger effect = lower value",0.997
same,normalized growth,"locus YIR030C, strain dcg1, stronger effect = lower value",0.98
same,normalized growth,"locus YJL092W, strain hpr5, stronger effect = lower value",0.977
same,normalized growth,"locus YJL095W, strain BCK1 (second series), stronger effect = lower value",0.973
same,normalized growth,"locus YJL095W, strain BCK1, stronger effect = lower value",0.992 and 0.978
same,normalized growth,"locus YJL115W, strain asf1, stronger effect = lower value",1
same,normalized growth,"locus YJL129C, strain trk1, stronger effect = lower value",1.03
same,normalized growth,"locus YJL134W, strain LCB3, stronger effect = lower value",1.01
same,normalized growth,"locus YJL154C, strain vps35, stronger effect = lower value",1.01
same,normalized growth,"locus YJL164C, strain tpk1, stronger effect = lower value",0.972
same,normalized growth,"locus YJL166W, strain qcr8, stronger effect = lower value",0.979
same,normalized growth,"locus YJL168C, strain set2, stronger effect = lower value",0.971
same,normalized growth,"locus YJL187C, strain SWE1 (second series), stronger effect = lower value",1.01
same,normalized growth,"locus YJL187C, strain SWE1, stronger effect = lower value",0.994
